KB-3-1 tox: KB-3-1 parental cell cytotoxicity; KB-3-1 viability, CellTiter-Glo ATP luminescence, 72 h; Potency, µM (doses to about 46.1 µM), most hits filed as cytotoxic; hit rate 1.4% among 400,000; AID 1347075; also: % is scaled to controls: 0 for no effect and ±100 for the full control effect; nearly all actives have a fitted effect of over 60% in size
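Cells are dispensed, compounds pinned in, plates held at 37 °C for 72 h, then CellTiter-Glo is added and luminescence read after 10 minutes. Cell line: parental KB-3-1 in phenol-red-free DMEM, 10% FBS.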
SW480 rerep: inducers of DNA re-replication in SW480 colon cancer cells | SW480 DNA re-replication, Hoechst DNA content imaging, 48 h | Potency, µM (top dose mostly 46.1 µM), without a hit: top-dose re-replication activation, hits mostly activators | hit rate 1.8% among 340,000; also: % of control where 0% means no effect; nearly all actives have a fitted effect of over 55% in size
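250 cells/well; 23 nL cpd via pin tool; 48 hr, 37 C, 5% CO2; Hoechst 40 min; imager read of total nuclear intensity, ex 405/em 500-530 nm.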
MCF10A rereplic: DNA re-replication induction in MCF 10a cells | hit rate 2.9% among 350,000 | MCF 10A DNA re-replication, Hoechst nuclear intensity, 48 h | Potency, µM (titrated, usually from 46.1 µM), for the others: at the highest dose activity, positive = re-replication, hits mostly activators; also: % of control where 0% means no effect; nearly all actives have a fitted effect of over 50% in size
HT1080-NT tox: kills 2HG-producing HT-1080-NT fibrosarcoma cells; HT-1080-NT fibrosarcoma viability, CellTiter-Glo ATP luminescence, 48 h; hit rate 1.6% among 360,000; Potency, µM (top dose mostly 46.1 µM), inactives show at the highest dose activity, negative = less viability, usual class: cytotoxic;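 also: NT is the 2HG producing partner of a matched IDH1 knockdown line; 0% = DMSO-treated cells and -100% = media-only wells without cells; nearly all actives have a fitted effect of over 55% in size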
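Luminescent CellTiter-Glo readout after 48 hours of compound exposure at 37 degrees C defined viability of HT-1080-NT cells. Activity was normalized to DMSO wells and cell-free media wells; concentration-response curves were fitted and assigned curve classes.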
KB-V1 MDR tox: kills drug-selected multidrug resistant KB-V1 cells; AID 1347076; Potency, µM (titrated, usually from 46.1 µM), most hits filed as cytotoxic; hit rate 3.4% among 400,000; KB-V1 MDR cells viability, CellTiter-Glo, 72 h; also: % is scaled to controls: 0 for no effect and ±100 for the full control effect; nearly all actives have a fitted effect of over 60% in size
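Potencies derive from concentration-effect curves fitted to normalized luminescence (CellTiter-Glo) of KB-V1 cells treated for 72 h at 37 degrees C in phenol-red-free DMEM containing 10% FBS.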
HT1080 IDH1KD tx: toxicity to HT-1080 IDH1 knockdown cells (counter line). HT-1080 IDH1 knockdown viability, ATP luminescence, 48 h. Potency, µM (highest dose often 46.1 µM), for the others: at the highest dose activity, negative = toxicity, most hits filed as cytotoxic. hit rate 2% among 360,000. AID 686971;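 also: 0% = DMSO wells and -100% = cell-free medium wells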
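% activity derives from luminescence (CellTiter-Glo), normalised to DMSO and no-cell wells. HT-1080-IDH1KD cells, 750/well, had 48 h compound exposure at 37 °C.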
The depositor's hits bear a star; i = inactive; ? = inconclusive; . = no result shown; [ ] = dose if it differs, or a comment. This is a sample that favours compounds with a hit; in the whole collection about 8% have one here. Calls follow the shape of the dose curve; as a rule, active = well fitted curve in the direction sought with a large enough effect; inconclusive = small, poorly fitted or top-dose-only effect, or another doubt; inactive = no such curve, though single readings can be large; an effect the other way counts as inactive or inconclusive. Potency is read from the fitted curve at half-maximal effect.

SMILES | KB-3-1 tox | SW480 rerep | MCF10A rereplic | HT1080-NT tox | KB-V1 MDR tox | HT1080 IDH1KD tx
CC(C)(C)S(=O)N1Cc2cc(C(=O)NCc3ccc(Oc4ccccc4)cc3)nc(-c3cccc(-c4cc5ccccc5o4)c3)c2[C@@H]1CCO (some centres not stated) | ? | . | . | 23.1µM* | ? | ?
Cc1ccc(-c2cc(C(=O)Nc3cc(C)on3)no2)cc1 | i | -4.6% | 0.6% | 0.7% | i | 1.3%
O=C(CCl)Nc1cccc(S(=O)(=O)N2CCCCCC2)c1 | 16.4µM* | 13µM* | ? | ? | 23.1µM* | 18.4µM*
CN1CCN(CCCOc2ccc(-c3ccccc3)cc2)CC1 | i | 8.8% | ? | 23.1µM* | i | 16.4µM*
CCN1CCN(Cc2ccc(NC(=O)c3cc(NC(=O)c4cncc(-c5ccc(C#N)cc5)c4)cc(OC)c3)cc2C(F)(F)F)CC1 | ? | 24.2%[9.22 µM] | 10.3µM* | ? | i | ?
COc1cccc(N2C(=O)C3CCCN3C2c2ccc(N(C)C)cc2)c1 (configuration not stated) | i | -1.5% | 0.3% | -7.6% | i | -9.1%
COc1cc2ccccc2ccc1=NO | ? | ? | ? | -9.8% | 16.4µM* | -15.5%
COc1ccc(Br)cc1/C=N/NC(=O)c1cc(OC)c(OC)c(OC)c1 | i | ? | ? | ? | i | 16.4µM*
COc1ccc2ccc3cccc[n+]3c2c1 | 13µM* | ? | ? | -12.3% | i | -17.6%
Cc1cccc(CSc2ncnc3c2cnn3Cc2ccccc2)c1 | ? | 12.9% | ? | 6.4% | 14.6µM* | 2.2%
CC(C)C(NC(=O)CSCc1ccc([N+](=O)[O-])cc1)C(C)C | i | -0.5% | ? | 8.4% | 18.4µM* | -1.9%
Clc1cccc(CNc2ccn3nc(-c4cccc(OCc5ccccc5)c4)cc3n2)c1 | ? | . | . | ? | i | 9.2µM*
C=C1CC(COc2cc(=O)oc3ccccc23)(c2ccccc2)OC1=O (configuration not stated) | 10.3µM* | 28.0% | 2.59µM* | 16.4µM* | ? | 5.17µM*
COc1ccc2[nH]c3c(N4CCC(O)(c5cccc(C(F)(F)F)c5)CC4)ncnc3c2c1 | 13µM* | ? | ? | ? | 18.4µM* | 20.6µM*
CN(CC(=O)N1CCC(C(N)=O)CC1)S(=O)(=O)c1ccc2ccccc2c1 | i | -6.4% | 7.5% | 1.6% | ? | 1.1%
CS(=O)(=O)c1nc(S(=O)(=O)c2ccc(Cl)cc2)c(NCCN2CCOCC2)s1 | i | 1.4% | 2.6% | ? | ? | 8.1%
CC(C)N(CC#CCC(O)(c1ccccc1)c1ccccc1)C(C)C | i | -49.6% | ? | -16.2% | 13µM* | 3.6%
O=c1[nH]nc(SCCS(=O)(=O)c2ccc(F)cc2)n1-c1ccccc1 | i | 16.4% | 23.1µM* | ? | i | ?
CCc1cccc2c(C(=O)CN3C(=O)NC4(CCCCC4)C3=O)c[nH]c12 | ? | -1.3% | 13µM* | -26.1% | ? | ?
CC1CCN(CC(=O)Nc2nn(-c3ccccc3)nc2C(N)=O)CC1 | i | -9.0% | 13.5% | 4.2% | i | -0.2%
CCc1c(C(=O)Nc2ncn(Cc3cccc(C)c3)n2)csc1C | i | -0.8% | 2.6% | 8.0% | i | -14.0%
COc1cccc2c(=O)c3ccoc3n(C)c12 | i | -46.1% | -0.7% | -1.2% | i | 3.9%
COc1cc2cnc(-c3ccccc3)c(-c3cccc(C(F)(F)F)c3)c2cc1OC | ? | ? | -6.0% | 11.9% | ? | 7.0%
COC(=O)c1cc(=O)n(Cc2cccs2)c(=Nc2ccccc2)s1 | i | 5.6% | 10.3µM* | -22.1% | ? | -5.4%
CC1CC(C)CN(CC(=O)Nc2ccc3c(c2)OCCO3)C1 (configuration not stated) | i | 0.3% | -2.5% | -3.7% | i | 2.2%
SMILES | KB-3-1 tox | SW480 rerep | MCF10A rereplic | HT1080-NT tox | KB-V1 MDR tox | HT1080 IDH1KD tx
O=C(/C=C/c1ccccc1)NC(=S)Nc1ccc(N2CCOCC2)cc1 | i | 3.0% | 1.5% | 7.94µM* | i | ?
CN(C)CCCN1C(=O)c2cccc3c(Br)ccc(c23)C1=O | ? | ? | 7.31µM* | -7.2% | ? | -17.2%
COc1cc(CNc2ccc(C(=O)O)cc2)cc(Br)c1OCC(=O)NC(C)(C)C | i | -22.5% | -3.6% | 8.8% | ? | 12.1%
Cc1ccc(S(=O)(=O)CCC(=O)OCC(=O)Nc2cccc(S(=O)(=O)N3CCCCC3)c2)cc1 | i | . | . | -3.7% | i | -7.9%
CCCC1(c2ccccc2)NC(=O)N(CC(=O)Nc2cc(S(=O)(=O)N3CCOCC3)ccc2Cl)C1=O (configuration not stated) | i | -2.3% | 0.6% | 0.0% | i | 4.5%
Fc1ccc(Oc2nc(-c3ccccc3)nnc2C(F)(F)F)cc1 | i | 1.9% | ? | 7.1% | i | 17.6%
Cc1cccc(N2CC(C(=O)OCC(=O)c3c(N)n(CC(C)C)c(=O)n(C)c3=O)CC2=O)c1C (configuration not stated) | i | -12.4% | ? | 4.1% | i | 4.6%
c1ccc2c(c1)ncn2CCCOc1ccc2c(c1)CCC2 | ? | 26.2% | ? | ? | 11.6µM* | ?
O=C(NCc1ccco1)/C(=C/C=C/c1ccccc1)NC(=O)c1ccco1 | i | 6.0% | 1.9% | 3.1% | i | 2.2%
COc1ccc(C(=O)Nc2ccc(OCC(F)(F)C(F)F)c(C(F)(F)F)c2)cc1OC | ? | 1.1%[9.22 µM] | 14.0% | ? | ? | ?
COc1cccc(Cn2cnc(-c3ccccc3OC)c2-c2ccco2)c1 | ? | . | . | -29.6% | ? | -16.4%
CC(=O)/C(N=Nc1ccc2c(c1)OCCO2)=C(\C)O | i | -40.3% | 9.0% | -6.0% | i | -13.1%
COc1cc(CN2C[C@@H](CO)O[C@@H](n3cnc4c(NCc5ccc(F)cc5)ncnc43)C2)cc(OC)c1OC | i | . | . | 7.3% | i | 2.2%
CC(C)n1cnc2cc(NC(=O)c3ccco3)ccc21 | i | 1.8% | 1.3% | 4.4% | i | 19.7%
Cn1c(=O)[nH]c2cc3ccccc3cc21 | 1.64µM* | -12.7% | 9.7% | 12.6% | 1.3µM* | 1.6%

Bioassay records (PubChem)
